# Data: PubChem BioAssay (NCATS)
# Values joined by “and” are separate entries in the source; they are usually repeats but may differ in a detail not shown here. Equal values may be shown once. Results filed as inconclusive are left out. Where a structure was tested more than once in an assay, its records may differ in their call. Active and inactive are the calls of the source. The call rests on the fitted dose curve.
# Experiment: Primary qHTS to identify inhibitors of SARS-CoV-2 cell entry (AID 1645846); further: nearly all actives have a fitted effect of over 45% in size
# Settings: SARS-CoV-2 pseudovirus cell entry assay, luminescence; activity change, negative = inhibition: at 57.1 µM (top of the series) unless noted
# How it was run: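 Entry measured by luciferase signal 48 h after adding SARS-CoV-2-S pseudotyped MLV particles to HEK293-ACE2 cells preincubated 1 h with compounds. Normalisation: bald particles and spike particles.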
# Potency means the concentration at half of the fitted maximal effect.
SMILES,Potency,"activity change, negative = inhibition"
COc1cc([C@@H]2c3cc4c(cc3[C@@H](O[C@@H]3O[C@@H]5CO[C@@H](C)O[C@H]5[C@H](O)[C@H]3O)[C@H]3COC(=O)[C@H]23)OCO4)cc(OC)c1OP(=O)(O)O,3.55 µM (active),–
C[C@H](Oc1cc(-c2cnn(C3CCNCC3)c2)cnc1N)c1c(Cl)ccc(F)c1Cl,11.2 µM (active),–
CCCCC(=O)OCC(=O)[C@]1(O)Cc2c(O)c3c(c(O)c2[C@@H](O[C@H]2C[C@H](NC(=O)C(F)(F)F)[C@H](O)[C@H](C)O2)C1)C(=O)c1c(OC)cccc1C3=O,1 µM (active),-97.5%
C=CC(=O)Nc1cc(Nc2nccc(-c3cn(C)c4ccccc34)n2)c(OC)cc1N(C)CCN(C)C,3.16 µM (active) and 8.91 µM (active),–
CC1=CC(=C(c2ccc(N)cc2)c2ccc(N)cc2)C=CC1=N,5.01 µM (active),–
O=C1CSC2(CCN(CCCN3c4ccccc4Sc4ccc(Cl)cc43)CC2)N1,25.1 µM (active),–
COc1ccc2c(c1)N(C[C@H](C)CN(C)C)c1ccccc1S2,11.2 µM (active),–
COc1cc(N2CCC(N3CCN(C)CC3)CC2)ccc1Nc1ncc(Cl)c(Nc2ccccc2P(C)(C)=O)n1,8.91 µM (active),–
Cc1cc(/C=C/c2ccc3cc(N(C)C)ccc3[n+]2C)c(C)n1-c1ccccc1,1.78 µM (active),–
CC(=O)Oc1cc(C)c(OC(C)=O)c2ccccc12,31.6 µM (active),–
CCCCC(=O)O[C@H]1CC[C@H]2[C@@H]3CCc4cc(O)ccc4[C@H]3CC[C@]12C,–,-64.3%
CC[C@@H](C(=O)O)[C@@H]1O[C@@H]([C@@H](C)[C@H](O)[C@H](C)C(=O)[C@H](CC)[C@H]2O[C@]3(C=C[C@@H](O)[C@]4(CC[C@@](C)([C@H]5CC[C@](O)(CC)[C@H](C)O5)O4)O3)[C@H](C)C[C@@H]2C)[C@@H](C)C[C@@H]1C,0.708 µM (active),–
Cc1cc(-n2c(=O)[nH]c(=O)n(C)c2=O)ccc1Oc1ccc(S(=O)(=O)C(F)(F)F)cc1,17.8 µM (active),–
CCCCCCCC(=O)CC[C@@H]1[C@@H](C/C=C\CCCC(=O)OC(C)C)[C@@H](O)C[C@H]1O,25.1 µM (active),–

# Experiment: VSVG counterscreen qHTS to identify inhibitors of SARS-CoV-2 cell entry (AID 1645847); further: nearly all actives have a fitted effect of over 65% in size; on activity change, negative = inhibition: on the % scale 0 is the no-effect control and ±100 the full control effect
# Settings: VSV-G pseudotyped particle entry, luciferase; series mostly up to 57.2 µM; activity change, negative = inhibition: at the top concentration
# How it was run: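 Luminescence read after 48 h infection at 37 C with VSV-G-pseudotyped MLV particles, following 1 h compound exposure of Expi293F cells stably expressing human ACE2; scaled between bald particle and VSV-G particle wells.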
SMILES,Potency,"activity change, negative = inhibition"
COc1cc([C@@H]2c3cc4c(cc3[C@@H](O[C@@H]3O[C@@H]5CO[C@@H](C)O[C@H]5[C@H](O)[C@H]3O)[C@H]3COC(=O)[C@H]23)OCO4)cc(OC)c1OP(=O)(O)O,0.482 µM (active),–
CC(Cc1ccc(O)c(O)c1)C(C)Cc1ccc(O)c(O)c1 (stereo unspecified),27.1 µM (active),–
CCCCC(=O)OCC(=O)[C@]1(O)Cc2c(O)c3c(c(O)c2[C@@H](O[C@H]2C[C@H](NC(=O)C(F)(F)F)[C@H](O)[C@H](C)O2)C1)C(=O)c1c(OC)cccc1C3=O,0.961 µM (active),–
CC(CN1c2ccccc2Sc2cccnc21)N(C)C (stereo unspecified),24.1 µM (active),–
COc1cc(N2CCC(N3CCN(C)CC3)CC2)ccc1Nc1ncc(Cl)c(Nc2ccccc2P(C)(C)=O)n1,–,-25.1% (inactive)
COC(=O)N[C@H](C(=O)N1CCC[C@H]1c1ncc(-c2ccc(-c3ccc(-c4cnc([C@@H]5CCCN5C(=O)[C@@H](NC(=O)OC)C(C)C)[nH]4)cc3)cc2)[nH]1)C(C)C,1.71 µM (active),–
